Hits are enriched below; roughly 5% of the tested compounds scored in any of these assays.
Tb PYK inh: T. brucei pyruvate kinase inhibition. TbPYK enzyme, Kinase-Glo Plus ATP luminescence, 45 min. Potency, µM (titrated, usually from 76.8 µM), inactives show top-dose activity, negative = inhibition, hits mostly inhibitors. 410,000 compounds, 0.12% hits. AID 624173; note: potency is the fitted concentration of half-maximal effect; nearly all actives have a fitted effect of over 50% in size
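In this concentration-response screen, enzyme-free wells defined baseline while DMSO plates tracked drift. Each reaction combined TbPYK, substrate, compound and 130 uM ADP for 45 min at room temperature. Kinase-Glo Plus luminescence gave the signal.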
HCMV antiviral: human cytomegalovirus inhibition; 410,000 compounds, 4.5% hits; activity change, negative = inhibition, % at 57.5 µM; HFF cells, HCMV-luciferase reporter, 72 h; hits give low values; in the data active = activity change below about -60%; inconclusive = no clear call, values can overlap the other calls; inactive = above about -39%
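Two-dose cell screen: HFF monolayers treated with compounds and infected with luciferase-expressing HCMV at 1 PFU/cell, 72 h at 37C, then lysed for luciferase measurement.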
VACV Venus inh: inhibitors of vaccinia virus (Venus reporter); Vaccinia virus Venus reporter expression, fluorescence; Potency, µM (titrated, usually from 36.5 µM), inactives show at the highest dose activity change, negative = inhibition, hits mostly inhibitors; 330,000 compounds, 0.46% hits; calls by dose curve; tested in A549 cells; note: potency is the fitted concentration of half-maximal effect; nearly all actives have a fitted effect of over 30% in size
VACV mCherry inh: vaccinia inhibition (mCherry reporter); AID 720579; Potency, µM (highest dose often 36.5 µM), inactives show top-dose activity change, negative = inhibition, usual class: inhibitors; Vaccinia virus mCherry reporter infection, fluorescence; 310,000 compounds, 0.63% hits; calls by dose curve; tested in A549 cells; note: potency is the fitted concentration of half-maximal effect; nearly all actives have a fitted effect of over 35% in size
LmPK inh: LmPK (Leishmania mexicana) enzyme inhibition; Q27686; purified LmPK, Kinase-Glo ATP luminescence, 1 h; Potency, µM (series often up to 57.5 µM), for inactives: top-dose activity change, negative = inhibition, actives largely listed as inhibitors; 290,000 compounds, 0.37% hits; AID 1721; note: potency is the fitted concentration of half-maximal effect
Target sequence (Q27686 whole entry, looked up): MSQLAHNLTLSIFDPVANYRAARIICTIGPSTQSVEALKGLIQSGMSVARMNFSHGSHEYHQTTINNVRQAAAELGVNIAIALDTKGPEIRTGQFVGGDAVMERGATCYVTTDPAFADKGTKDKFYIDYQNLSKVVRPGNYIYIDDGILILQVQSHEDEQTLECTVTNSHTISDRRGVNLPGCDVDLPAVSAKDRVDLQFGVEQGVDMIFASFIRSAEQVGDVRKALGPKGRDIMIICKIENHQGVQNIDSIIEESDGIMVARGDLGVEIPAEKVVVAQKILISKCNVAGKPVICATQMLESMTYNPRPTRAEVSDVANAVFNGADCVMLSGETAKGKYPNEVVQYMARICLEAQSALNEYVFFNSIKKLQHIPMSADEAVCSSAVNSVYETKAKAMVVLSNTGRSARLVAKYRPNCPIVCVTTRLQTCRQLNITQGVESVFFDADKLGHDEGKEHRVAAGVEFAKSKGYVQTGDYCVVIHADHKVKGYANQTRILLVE
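Pyruvate kinase activity monitored as ATP production (luciferase luminescence). Conditions: 0.1 nM enzyme, 0.5 mM PEP, 0.1 mM ADP, 1 h, RT; normalized against uninhibited and no-enzyme wells.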
Active calls of the source: *; [ ] = remark or other dose. Unless noted, calls come from the whole dose curve; as a rule, active = well fitted curve in the direction sought with a large enough effect; inconclusive = small, poorly fitted or top-dose-only effect, or another doubt; inactive = no such curve, though single readings can be large; an effect the other way counts as inactive or inconclusive. % is set by controls: 0 for no effect and ±100 for the full control effect.

How did COc1ccc(C(=O)c2ccc(N(C)C)cc2)c(OC)c1 do in these assays?
Tb PYK inh: 6%; HCMV antiviral: 66; LmPK inh: 0%

What do the screens show for `CC(C)C(=O)N1CCN(c2ccccc2NC(=O)c2cccc3ccccc23)CC1`?
Tb PYK inh: 0%; HCMV antiviral: -65*; VACV Venus inh: -11%; VACV mCherry inh: inactive; LmPK inh: -1%

How did CN(C)c1ccnc2sc(C(N)=O)c(N)c12 do in these assays?
Tb PYK inh: -7%; HCMV antiviral: -82*; VACV Venus inh: -15%; VACV mCherry inh: inconclusive; LmPK inh: -3%

How did COc1ccc(C2=C(C(C)=O)Sc3nnc(-c4ccc(Cl)cc4)n3N2C(C)=O)cc1OC do in these assays?
Tb PYK inh: 1%; HCMV antiviral: -21; VACV Venus inh: inconclusive; VACV mCherry inh: inconclusive

How did COc1ccc([N+](=O)[O-])cc1N(CC(O)CN(C)C)S(=O)(=O)c1ccccc1 (stereo not given) do in these assays?
Tb PYK inh: 12%; HCMV antiviral: -27; VACV Venus inh: -7%; VACV mCherry inh: inactive; LmPK inh: 2%

What do the screens show for `NC(=S)NNc1cc(Cl)cc(Cl)c1`?
Tb PYK inh: 1%; HCMV antiviral: -6; VACV Venus inh: -8%; VACV mCherry inh: -6%; LmPK inh: -4%

What do the screens show for `CN1/C(=C\C(=S)NC(=O)c2ccccc2Cl)C(C)(C)c2ccccc21`?
Tb PYK inh: -9%; HCMV antiviral: -84*; VACV Venus inh: 23%; VACV mCherry inh: -9%; LmPK inh: 1%

Results for O=C(Nc1ccc(F)cc1)c1oc2ccccc2c1NC(=O)C1CC1 ?
Tb PYK inh: -1%; HCMV antiviral: -60*; VACV Venus inh: -10%[7.34 µM]; VACV mCherry inh: -7%[7.34 µM]; LmPK inh: 6%

How did COc1cccc(C2CC(=O)N3CN(c4ccccc4F)CSC3=C2C#N)c1 (stereo not given) do in these assays?
Tb PYK inh: 3.5µM*; HCMV antiviral: -4; VACV Venus inh: 7%; VACV mCherry inh: 6%; LmPK inh: 10%

What do the screens show for `Cc1ccc(/C=C2\SC(=S)N(CCCC(=O)Nc3ccc(O)cc3)C2=O)cc1`?
Tb PYK inh: -4%; HCMV antiviral: -95*; VACV Venus inh: -5%; VACV mCherry inh: -25%; LmPK inh: -2%

Results for O=c1c2ccccc2oc2nc(-c3cccs3)n(CCc3ccccc3)c(=O)c12 ?
LmPK inh: 0%

Results for CC[C@H](C)[C@H](NC(=O)c1ccc(Cl)cc1)C(=O)OCC(=O)c1ccc2c(c1)NC(=O)CO2 ?
Tb PYK inh: -8%; HCMV antiviral: -87*; VACV Venus inh: inconclusive; VACV mCherry inh: -22%; LmPK inh: 2%

How did CCc1ccccc1-n1nnc(-c2ccccc2)n1 do in these assays?
Tb PYK inh: 0%; HCMV antiviral: inconclusive; LmPK inh: -10%

Results for COc1ccc(C(CNC(=O)Cc2c(F)cccc2Cl)N2CCCCC2)cc1 (stereo not given) ?
Tb PYK inh: 1%; HCMV antiviral: 10; VACV Venus inh: -10%; VACV mCherry inh: -1%; LmPK inh: 8%

Results for Cc1cc(C(F)F)n2nc(C(=O)Nc3cccc(Cl)c3C)nc2n1 ?
Tb PYK inh: -1%; HCMV antiviral: -20; VACV Venus inh: -5%; VACV mCherry inh: 2%

Results for O=C(Nc1ccc(S(=O)(=O)N2CCCCC2)cc1)C1CCN(C(=O)c2ccco2)CC1 ?
Tb PYK inh: 13%; HCMV antiviral: inconclusive; VACV Venus inh: -8%; VACV mCherry inh: -16%; LmPK inh: 0%

How did O=C(CSc1nnc(-c2cccc(Br)c2)o1)NCC1CCCO1 (stereo not given) do in these assays?
Tb PYK inh: 0%; HCMV antiviral: -28; VACV Venus inh: 14µM*; VACV mCherry inh: inconclusive

What do the screens show for `COC(=O)C(=Cc1ccccc1[N+](=O)[O-])C(=O)OC`?
Tb PYK inh: 2%; HCMV antiviral: -96*; LmPK inh: -3%

How did CCC(=O)Nc1cccc(-c2ccc(N3CCC(C)CC3)nn2)c1 do in these assays?
Tb PYK inh: -7%; HCMV antiviral: -67*; LmPK inh: -19%

How did Cc1ccc(C)c2[nH]c(=O)c(CCNC(=O)CCc3ccccc3)cc12 do in these assays?
Tb PYK inh: 2%; HCMV antiviral: -76*; VACV Venus inh: -7%; VACV mCherry inh: -1%; LmPK inh: 1%

How did O=C(NC(Cc1ccc2c(c1)OCO2)C(=O)N1CCCC1C(=O)O)c1ccccc1 (stereo not given) do in these assays?
Tb PYK inh: 4%; HCMV antiviral: -25; VACV Venus inh: -18%; VACV mCherry inh: -14%; LmPK inh: -5%

What do the screens show for `COC(=O)c1cnn(-c2nc(OC)cc(OC)n2)c1C`?
Tb PYK inh: 4%; HCMV antiviral: 39; VACV Venus inh: 3%; VACV mCherry inh: -4%; LmPK inh: -3%

How did O=C(OCc1cn([C@H]2CN(C(=O)C3CCCCC3)[C@@H](c3ccccc3)C[C@@H]2O)nn1)c1ccccc1 do in these assays?
Tb PYK inh: 0%; HCMV antiviral: 12; VACV Venus inh: -16%; VACV mCherry inh: 4%

Results for COc1cccc(NC(=O)C(C#N)Cc2ccncc2)c1 (stereo not given) ?
Tb PYK inh: -13%; HCMV antiviral: 3; LmPK inh: 1%

How did CCn1c(C(c2ccccc2)c2ccccc2)n[nH]c1=S do in these assays?
Tb PYK inh: 8.9µM*; HCMV antiviral: -27; VACV Venus inh: -1%; LmPK inh: -18%

How did CCCC(=O)NC(c1ccccc1Cl)c1ccc2cccnc2c1O (stereo not given) do in these assays?
Tb PYK inh: -2%; HCMV antiviral: -97*; VACV Venus inh: inconclusive; VACV mCherry inh: 1µM*; LmPK inh: 6%

Results for O=C(Nc1ccc2c(c1)OCCO2)C1c2ccccc2OCC(=O)N1CCc1ccccc1 (stereo not given) ?
Tb PYK inh: -7%; HCMV antiviral: 5; VACV Venus inh: -7%; VACV mCherry inh: 8%

How did O=C(c1coc(=O)c(Br)c1)N1CCCc2ccccc21 do in these assays?
Tb PYK inh: -8%; HCMV antiviral: -75*; VACV Venus inh: -12%; VACV mCherry inh: -17%; LmPK inh: 6%

Results for CC(OC(=O)c1cc(S(=O)(=O)N2CCOCC2)ccc1F)C(=O)NCc1ccc2c(c1)OCO2 (stereo not given) ?
Tb PYK inh: -5%; HCMV antiviral: 10; VACV Venus inh: -14%; VACV mCherry inh: -11%

What do the screens show for `O=[N+]([O-])c1ccc(Sc2cccc[n+]2[O-])c2nonc12`?
Tb PYK inh: 18µM*; HCMV antiviral: -106*; VACV Venus inh: 107%; VACV mCherry inh: inconclusive; LmPK inh: inconclusive

How did O=C(CN1C(=O)COc2ccc(S(=O)(=O)N3CCCC3)cc21)NCCc1ccc(Cl)cc1 do in these assays?
Tb PYK inh: 0%; HCMV antiviral: -73*; VACV Venus inh: -16%; VACV mCherry inh: -16%

Screening data from PubChem.
